Source: PubChem BioAssay (National Center for Advancing Translational Sciences (NCATS))
An excerpt weighted towards active compounds, which were near 6.2% of everything screened.
MARV entry inh: blocks Marburg virus binding to or entry into cells. Marburg virus pseudotyped entry inhibition, cell reporter. Potency, µM (highest dose often 37.8 µM), for inactives: at the highest dose activity change, negative = inhibition, most hits filed as inhibitors. 300,000 tested, 1.8% active; calls by dose curve; tested in HEK293 cells; note: potency is the fitted concentration of half-maximal effect
FMDV inh: blocks foot and mouth disease virus. FMDV antiviral cell-based qHTS. Potency, µM (doses to about 57.9 µM), without a hit: top-dose activity change, negative = inhibition, most hits filed as inhibitors. 410,000 tested, 1.2% active. AID 1159524; calls by dose curve; tested in HEK293T cells; note: read-out not given here; potency is the fitted concentration of half-maximal effect; nearly all actives have a fitted effect of over 45% in size
Lassa entry inh: blocks Lassa virus binding to or entry into cells; AID 540256; 300,000 tested, 1.2% active; Lassa virus pseudotype entry inhibition, cell reporter; Potency, µM (highest dose often 37.9 µM), for inactives: at the highest dose activity change, negative = inhibition, most hits filed as inhibitors; calls by dose curve; tested in HEK293 cells; note: potency is the fitted concentration of half-maximal effect; nearly all actives have a fitted effect of over 50% in size
HCMV inh: blocks human cytomegalovirus replication. HFF cells, HCMV-luciferase reporter, 72 h; hits give low values. activity change, negative = inhibition, % at 57.5 µM. 410,000 tested, 4.5% active; in the data active = activity change below about -60%; inconclusive = no clear call, values can overlap the other calls; inactive = above about -39%
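Cell-based, HFFs, 1000 cells/well, 16 h 37C; cpds in DMSO + HCMV-luc, MOI 1 PFU/cell; 72 h 37C; OneGlo luminescence after 5 min RT; norm. to buffer vs Salinomycin 10uM.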
An asterisk follows results filed as active; ? = inconclusive; nt = not tested or not shown; ! = a repeat was not active; [ ] = another dose, or the depositor's remark. % is set by controls: 0 for no effect and ±100 for the full control effect.

SMILES	MARV entry inh	FMDV inh	Lassa entry inh	HCMV inh
CC1OC(OC2C(O)CC(OC3C(O)CC(OC4CCC5(C)C(CCC6C5CCC5(C)C(C7=CC(=O)OC7)C(O)CC65O)C4)OC3C)OC2C)CC(O)C1O (stereo not drawn)	?	?	0.32µM*	-97*
COc1ccc(C(=O)NCC(c2cccs2)S(=O)(=O)c2cccs2)cc1 (stereo not drawn)	nt	-13%	-11%[46.1 µM]	16
COC(=O)c1c(-c2ccc(Cl)cc2)noc1N1CCN(c2ccccc2F)CC1	-1%[46.1 µM]	-9%	-2%[46.1 µM]	-3
COc1ccc(NC(=O)C2Cc3c(-c4cccc(F)c4)ccnc3O2)cc1OC (stereo not drawn)	nt	16µM*	nt	-76*
CCN1CCN(C(c2cccc(OC)c2)c2sc3nc(C)nn3c2O)CC1 (stereo not drawn)	?	?	4%	-25
COCC(=O)N1CCC2(CC1)CCN(c1ncccn1)CC2	nt	11%	nt	nt
O=C(c1ccc(Cl)cc1)C(CN1CCCC1)c1ccccc1 (stereo not drawn)	nt	25µM*	nt	-101*
CS(=O)(=O)N1CCc2cc(-c3csc(NC(=O)Cc4ccccc4)n3)ccc21	7.3µM*	nt	?	-98*
O=C1c2ccccc2C(O)(c2ccccc2)N1CCc1ccccc1 (stereo not drawn)	nt	-11%	nt	?
CC(=O)Nc1ccc(C(=O)N2CC(=O)NC(=O)C2)cc1	0%[14.2 µM]	4%	-2%	-6
CN(Cc1cccs1)C(=O)c1cc(S(=O)(=O)N2CCOCC2)ccc1N1CCCC1	nt	-10%	nt	-34
CCc1ccc(CNCCc2c[nH]c3ccccc23)cc1	nt	2%	nt	4
CCOC(=O)c1ccc(NC(=O)C2C3C=CC(C3)C2C(=O)O)cc1 (stereo not drawn)	?	4%	18%	35
COCCNC(=O)CSCc1c(F)cccc1Cl	0%	nt	20%	26
CCOC(=O)CSC1=C(C#N)C(c2ccc(C)o2)CC(=O)N1 (stereo not drawn)	nt	-29%	nt	-84*
Cc1ccc(-c2n[nH]c(=S)n2/N=C\c2ccco2)cc1	?	-7%	?	-16
CCN(CC)CCCN(C(=O)c1ccc(OC)cc1)c1nc(-c2ccc(OC)cc2)cs1	?	4%	?	-63*
Oc1c(Br)cc(Br)c2cccnc12	nt	0%	nt	20
O=C(CNC(=O)c1cccs1)N/N=C/c1c(F)cccc1Cl	19%	-4%	12%	-60*
COc1ccc(CCNc2cc(N3CCN(C(=O)c4ccc(C)cc4)CC3)ccc2[N+](=O)[O-])cc1OC	-22%	nt	8%	nt
Cc1cccc(NC(=O)COC(=O)CCCC2=NS(=O)(=O)c3ccccc3N2)c1	0%[46.1 µM]	3%	?	-104*!
Cn1c(=O)c(-c2ccc(Cl)cc2)nc2cncnc21	nt	-16%	nt	nt
COc1ccc(CCNC(=O)CCCCn2c(=O)c3ccccc3n(CC(=O)Nc3c(C)cccc3C)c2=O)cc1OC	-1%[46.1 µM]	-8%	4%[46.1 µM]	-109*
Brc1ccc(C2=Nn3c(nnc3-c3ccncc3)SC2)cc1	1%	nt	nt	nt
CCOC(=O)c1c(C)oc2c1c(C(c1ccccc1)N1CCOCC1)c(O)c1ccccc12 (stereo not drawn)	?	74%	23µM*	198
SMILES	MARV entry inh	FMDV inh	Lassa entry inh	HCMV inh
CN(C)CCCCOc1ccc(F)cc1	0%[46.1 µM]	-6%	6%	-7
CCOC(=O)N1CCN(c2ccc(S(=O)(=O)N(Cc3ccccc3)Cc3ccccc3)cn2)CC1	?	?	-26%	-90*
CCNC(=S)N/N=C/c1cc(C)ccc1C	9%	-9%	-1%	-7
Cc1ccc(-c2cc3onc(-c4ccccc4)c3c(=O)n2C)cc1	nt	18µM*	nt	-71*
Cc1nnsc1C(=O)N/N=C/c1ccccc1	?	2%	1%	-9
Cc1cccc(N2CCN(C(=O)c3ccc4c(c3)N(Cc3ccccc3F)C(=O)c3ccccc3S4=O)CC2C)c1 (stereo not drawn)	13µM*	-12%	?	-64*
COc1ccc(CN(C)C(=O)/C=C/c2ccc(S(=O)(=O)N3CCCCCC3)cc2)cc1	?	?	5µM*	?
N/C(=N\OC(=O)c1cccc(C(F)(F)F)c1)c1cnccn1	nt	32%	nt	37
COc1ccccc1N1CCN(c2csc3ccc(Cl)cc3c2=O)CC1	nt	13%	0%[46.1 µM]	13
O=C(Cc1c[nH]c2ccccc12)Nc1nnc(C2CC2)s1	?	-1%	3.5µM*	-80*
Cc1cccc(Nc2nnc(SCC3CCCCO3)s2)c1 (stereo not drawn)	?	51%	?	7
COc1ccc(C(=O)Nc2ccc(S(=O)(=O)N(C)c3ccccc3)cc2)cc1	?	?	?	-69*
COc1cccc(CN(C)C[C@H]2OCc3cnnn3CCCC(=O)N([C@@H](C)CO)C[C@@H]2C)c1	nt	-3%	nt	-3
Cc1ccc(C(=O)CC2(O)C(=O)N(CCc3ccccc3)c3ccc(Cl)cc32)cc1 (stereo not drawn)	-16%[46.1 µM]	-23%	?	-104*
Cc1c(Cl)cccc1-n1ncc(C(=O)Nc2ccc3c(c2)OCCO3)c1C1CCN(C(=O)OC(C)(C)C)CC1	nt	-5%	?	-82*
Nc1nnc(SCc2ccc(Cl)cc2)s1	6%	-10%	17%	-15
CCCC1O[C@@H]2C[C@H]3[C@@H]4CCC5=CC(=O)C=C[C@]5(C)[C@H]4[C@@H](O)C[C@]3(C)[C@]2(C(=O)CO)O1 (stereo partly drawn)	9.2µM*	-8%	?	38
Cc1noc(C)c1S(=O)(=O)N1CCC(C(=O)NCCC2=CCCCC2)CC1	?	0%	11%	-102*
O=C(CSc1nc(Nc2ccccc2)nc(N2CCOCC2)n1)Nc1ccccc1Cl	?	nt	4.6µM*	?
O=C(NCCN1CCC(n2c(=O)[nH]c3ccccc32)CC1)c1ccc(C(F)(F)F)cc1C(F)(F)F	nt	20µM*	nt	?
COc1cc(N/N=C(\C)c2ccc(N)cc2)nc(-c2ccccc2)n1	nt	17%	nt	41
NNC(=O)c1cc2c(N3CCC(Cc4ccccc4)CC3)ncnc2s1	-14%[46.1 µM]	14µM*	10µM*	?
CC(C(=O)N1CCOCC1)N1C(=O)c2cccc3cccc(c23)C1=O (stereo not drawn)	nt	4%	nt	-6
CCOc1cc(/C=N/NC(=O)c2ccc(O)cc2)ccc1Oc1nc(Cl)ncc1F	nt	-25%	nt	-71*
COc1ccc2[nH]c(C)c(CN3CCCCC3)c(=O)c2c1	-17%	nt	0%	-40
COc1ccc2c(c1)c(/C=C/c1cc[n+](C)cc1)cn2C	nt	?	nt	-98*
Cc1ccccc1C=O	nt	0%	nt	-17
CNc1nc(-c2ccccn2)nnc1-c1ccccc1	?	18%	?	-105*
